HRas wt GTP: modulators of GTP binding to HRas wildtype, primary screen, biochemical, bead-based flow cytometry, multiplex; actives 0.14% (n = 190,000); GST-Ras wt beads, Bodipy-FL-GTP binding; actives lie on both sides; GTP binding activity, % at 10 µM; GTPase HRas (Homo sapiens), P01112;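 active means GTP binding activity at least 20% away from the 100% baseline, either lowered as inhibitor or raised as activator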;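 further: 0% = unlabeled GTP competition control and 100% = no-compound control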
Target sequence (P01112 whole entry, looked up): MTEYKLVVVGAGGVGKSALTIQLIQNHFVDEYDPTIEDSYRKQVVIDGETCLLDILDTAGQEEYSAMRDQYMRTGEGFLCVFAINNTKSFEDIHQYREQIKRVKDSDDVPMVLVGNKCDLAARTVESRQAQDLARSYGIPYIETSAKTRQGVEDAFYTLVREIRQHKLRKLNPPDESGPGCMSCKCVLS
Cdc42 wt: modulators of GTP binding to wildtype Cdc42, primary screen, biochemical, multiplex bead flow cytometry, Bodipy-GTP. GST-Cdc42 beads; actives lie on both sides. percent activity (GTP binding), % at 10 µM. actives 0.2% (n = 190,000). AID 761, 2007;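 active means percent activity GTP binding at least 20 points away from the 100% baseline, either down as inhibitor or up as activator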;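 further: median bead fluorescence of bound Bodipy-FL-GTP at 100 nM; 0% = excess unlabeled GTP control and 100% = no compound control; below 100% means less GTP binding so inhibitor and above means activator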
Target sequence (P60953 whole entry, looked up): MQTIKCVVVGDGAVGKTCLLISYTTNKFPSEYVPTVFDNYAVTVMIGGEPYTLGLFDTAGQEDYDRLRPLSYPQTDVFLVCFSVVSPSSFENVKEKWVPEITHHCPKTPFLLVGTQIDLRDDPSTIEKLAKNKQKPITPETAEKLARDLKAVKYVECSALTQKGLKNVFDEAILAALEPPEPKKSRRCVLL
Rac1 act GTP bind: GTP binding modulators of activated mutant Rac1, primary screen, biochemical, bead-based flow cytometry, multiplex, fluorescent GTP; Ras-related C3 botulinum toxin substrate 1 (Homo sapiens), P63000; GST-Rac1 activated beads; actives lie on both sides; 100% means binding = to untreated wells; percent activity (GTP binding), % at 10 µM; actives 0.11% (n = 190,000); AID 764, 2007;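 active means GTP binding at least 20 percentage points away from the 100% baseline, in either direction, so actives lie on both sides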
Rab2 wt GTP: modulators of GTP binding to Rab2A wildtype, primary screen, biochemical, dog, bead-based flow cytometry, multiplex; Ras-related protein Rab-2A (Canis lupus familiaris), P61105; GST-Rab2 wt beads, Bodipy-GTP binding; GTP binding activity, % at 10 µM; actives 0.19% (n = 190,000);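 active means GTP binding activity at least 20 points away from 100%, either lowered or raised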;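 further: 0% = beads with excess unlabeled GTP and 100% = no-compound control corrected for plate trend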
Rab7 wt modul: modulators of GTP binding to Rab7, primary screen, biochemical, wildtype, multiplex bead flow cytometry; Rab7 GTPase wild type (dog), Bodipy-FL-GTP binding; GST-Rab7 beads, fluorescent GTP binding; actives lie on both sides; untreated = 100%, excess cold GTP = 0%; GTP binding activity (percent of control), % at 10 µM; actives 0.055% (n = 190,000); AID 758, 2007;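 active means fluorescent GTP binding to Rab7 beads changed by at least 20 points from the 100% baseline, either direction, mostly lower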;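 further: median green fluorescence of bound Bodipy-FL-GTP per Rab7 bead population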
Rac1 wt GTP bind: wildtype Rac1 GTP binding modulators, primary screen, biochemical, GST-Rac1 beads, flow cytometry, multiplex | AID 757, 2007 | GTP binding activity (% of control), % at 10 µM | Ras-related C3 botulinum toxin substrate 1 (Homo sapiens), P63000 | actives 0.27% (n = 190,000) | fluorescent GTP binding; actives lie on both sides; 0 = cold GTP competed, 100 = untreated;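 active means GTP binding activity at least 20 points away from the 100% control level, either lower or higher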
Starred values were filed as active, the others as inactive; · = no result shown; [ ] = another dose, or the depositor's remark. Sampled rows, rich in hits. Any-hit rate of the full collection: about 0.4%.

SMILES | HRas wt GTP | Cdc42 wt | Rac1 act GTP bind | Rab2 wt GTP | Rab7 wt modul | Rac1 wt GTP bind
NC(N)=NS(=O)(=O)c1ccc(NC(=S)NC(=O)c2ccc3c(c2)OCO3)cc1 | 111 | 109 | 105 | 114 | 100 | 123*[activator]
O=S(=O)(Nc1nc2ccccc2[nH]1)c1ccc2ccccc2c1 | 93 | 94 | 90 | 93 | 92 | 95
Cn1c(=O)c2cc(S(=O)(=O)NCCC(=O)NCc3ccccc3Cl)ccc2n(C)c1=O | 68* | 68* | 85 | 64* | 91 | 89
COc1cc(/C=C2\SC(=Nc3ccc(O)cc3)NC2=O)cc(OC)c1O | 84 | 79* | 86 | 83 | 96 | 72*
N#C/C(=C(/O)COc1ccc(Br)cc1)c1nnc2n1CCCCC2 | 81 | 76* | 75* | 77* | 80 | 78*
Cc1ccsc1/C=N/NC(=O)CNC(=O)c1ccc(S(=O)(=O)N2CCOCC2)cc1 | 100 | 99 | 96 | 103 | 107 | 101
Cn1nc(C(=O)Nc2cccnc2)c2ccccc2c1=O | 74* | 73* | 86 | 69* | 92 | 85
CCOC(=O)c1cc2c(N)c(C(=O)c3ccc(Br)cc3)sc2[nH]c1=O | 74* | 71* | 79* | 71* | 90 | 64*
COCc1cc(C)nc(OC)c1C(N)=O | 97 | 96 | 94 | 97 | 105 | 93
CC(=O)Nc1ccc(NC(=O)c2ccccc2C)cc1 | 102 | 103 | 101 | 102 | 102 | 105
O=C(/C=C/c1ccccc1)NC(NC(=S)Nc1cccc(O)c1)C(Cl)(Cl)Cl (centres undefined) | 98 | 101 | 96 | 95 | 98 | 100
Nc1c(S(=O)(=O)c2ccccc2)c2nc3ccccc3nc2n1C1CC1 | 85 | 82 | 90 | 86 | 91 | 78*
CCn1c(CNC(=O)Cc2ccc(OC)cc2)nnc1SCC(=O)Nc1ccc(C(=O)O)cc1 | 97 | 97 | 95 | 99 | 102 | 97
FC(F)(F)c1ccccc1NC1=NCCC1 | 100 | 99 | 96 | 97 | 106 | 98
CCOc1ccc(S(=O)(=O)NC2CC2)cc1C(N)=O | 99 | 99 | 97 | 101 | 104 | 98
COc1ccc(-c2cc(C(F)(F)F)c3c(n2)sc2c(O)cc(=O)[nH]c23)c(OC)c1 | 80 | 89 | 89 | 78* | 93 | 80
Cc1cccc(-c2c3c(=O)n(C)c(=O)n(C)c3c3cccnn23)c1 | 103 | 103 | 99 | 102 | 104 | 114
CCCS(=O)(=O)c1ccc(COC(=O)c2cccc(NC(=O)C(C)C)c2)cc1 | 96 | 95 | 94 | 95 | 101 | 96
Cn1nnnc1SCc1ccc(C(=O)Nc2nccs2)cc1 | 73* | 75* | 83 | 72* | 82 | 71*
CCc1nnc(NS(=O)(=O)c2ccc(Nc3ccc4nonc4c3[N+](=O)[O-])cc2)s1 | 77* | 81 | 83 | 76* | 87 | 77*
Cc1ccc(N2C(=O)C(Cc3ccc(O)cc3)NC2=S)cc1C (centres undefined) | 102 | 101 | 102 | 101 | 102 | 104
N#CCc1c(C#N)c(N)nc(N2CCN(C=O)CC2)c1C#N | 79* | 78* | 86 | 77* | 89 | 73*
O=c1c2ccccc2nc2ccc(NCc3cccs3)nn12 | 79* | 76* | 88 | 74* | 91 | 74*
Cc1cc(=O)[nH]c2ccccc12 | 107 | 108 | 101 | 105 | 107 | 107
O=C(NCc1ccccn1)c1cc(-n2cnnc2)ccc1Cl | 101 | 103 | 101 | 102 | 102 | 104
SMILES | HRas wt GTP | Cdc42 wt | Rac1 act GTP bind | Rab2 wt GTP | Rab7 wt modul | Rac1 wt GTP bind
CN1C(=O)N(C)c2ccc(C=O)c3cccc1c23 | 86 | 84 | 86 | 82 | 89 | 77*
Nc1nonc1C(=O)NCCN=Cc1ccccc1O | 104 | 106 | 101 | 103 | 99 | 105
Cc1ccc(C)c(N(CC(N)=O)S(C)(=O)=O)c1 | 74* | 75* | 71* | 72* | 78* | 67*
O=S1(=O)N=C(N=Nc2c(O)[nH]c3ccccc23)c2ccccc21 | 87 | 80 | 87 | 82 | 96 | 77*
Cc1ccc(-n2c(SCc3cc(=O)n4ccsc4n3)nnc2-c2cccnc2)c(C)c1 | 109 | 146*[activator] | 120*[activator] | 118 | 108 | 163*[activator]
Cc1ccc(/C(N)=N/OC(=O)CCC2CCCCC2)cc1 | 109 | 102 | 107 | 114 | 96 | 133*[activator]
Cc1ccc(SCC(=O)NC(=O)NCCC(C)C)c(C)c1 | 101 | 99 | 99 | 102 | 106 | 101
CCn1cc(C(=O)O)c(=O)c2cc(F)c(N/N=C/c3ccccc3)cc21 | 84 | 89 | 88 | 83 | 89 | 76*
Cc1ccc([N+](=O)[O-])cc1-c1ccc(/C=C(\C#N)c2[nH]nc(N)c2C#N)o1 | 80 | 88 | 88 | 82 | 87 | 79*
COc1ccc(-n2c(=S)[nH]c3c(oc4ccccc43)c2=O)cc1 | 99 | 96 | 98 | 94 | 98 | 111
O=C(Cc1cccs1)N1CCN(S(=O)(=O)c2ccc(Br)cc2)CC1 | 96 | 98 | 94 | 97 | 99 | 104
